Shiga toxin inh – A qHTS for Small Molecule Inhibitors of Shiga Toxin; Vero cells, Shiga toxin protein synthesis inhibition reporter; inhibition, % at 38.7 µM; actives 9.2% (n = 290,000); AID 2315, 2010; in the data active = inhibition mostly above about 28%, no sharp cut-off; inactive = mostly below about 43%
AMA1 RON2 block – qHTS for Inhibitors of AMA1-RON; Towards Development of Antimalarial Drug Lead: Primary Screen; AID 720542, 2013; Plasmodium falciparum AMA1 (3D7) - RON2 peptide interaction; AlphaScreen AMA1-biotinylated RON2 peptide binding; actives 0.2% (n = 360,000); Potency, µM (highest dose often 58.2 µM), most hits filed as inhibitors; note: nearly all actives have a fitted effect of over 45% in size
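AMA1 (3D7) with his tag at 25 nM final met compounds first, then biotinylated RON2 peptide at 25 nM; detection used donor plus acceptor beads, 10 µg/mL apiece, read by AlphaScreen after 30 min at room temperature.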
SARS PLpro yeast – qHTS of Yeast-based Assay for SARS-CoV PLP; actives 0.19% (n = 330,000); S. cerevisiae expressing SARS-CoV PLpro, growth rescue; AID 485353, 2010; Potency, µM (highest dose often 32.9 µM), actives largely listed as activators; calls by dose curve; note: nearly all actives have a fitted effect of over 55% in size
Cycloheximide cs – Cycloheximide Counterscreen for Small Molecule Inhibitors of Shiga Toxin. actives 12% (n = 300,000). AID 2314, 2010. cell reporter, cycloheximide protein synthesis inhibition counterscreen. max response, %; in the data active = max response mostly above about 13%, no sharp cut-off; inactive = mostly below about 14%; note: read at 38.3 µM for the half of the compounds with a filed dose
Pf growth 48h – Primary qHTS for delayed death inhibitors of the malarial parasite plastid, 48 hour incubation; P. falciparum luciferase growth in erythrocytes, 48 h; Potency, µM (doses to about 28.7 µM), most hits filed as inhibitors; AID 504832, 2011; actives 5.9% (n = 310,000)
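Luciferase-expressing parasites in RBCs, 2% Hct / 0.1% parasitemia final; RPMI 1640 + 0.5% Albumax; 37 C, 5% CO2, one generation; luminescence read-out, lower signal = inhibition.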
Pf growth 96h – Primary qHTS for delayed death inhibitors of the malarial parasite plastid, 96 hour incubation. P. falciparum luciferase reporter growth, 96 h. Potency, µM (top dose mostly 28.7 µM), hits mostly inhibitors. actives 6.9% (n = 320,000)
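Readout is luminescence from an integrated firefly luciferase in P. falciparum. Red cells, 2% hematocrit and 0.05% parasitemia final, were cultured with compound through two parasite generations (96 hours) at 37 C, 5% CO2.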
A number is an active result; . = inactive; ? = inconclusive; / = no result shown. Hits are enriched below; roughly 19% of the tested compounds scored in any of these assays. Unless noted, calls come from the whole dose curve; as a rule, active = well fitted curve in the direction sought with a large enough effect; inconclusive = small, poorly fitted or top-dose-only effect, or another doubt; inactive = no such curve, though single readings can be large; an effect the other way counts as inactive or inconclusive.

SMILES	Shiga toxin inh	AMA1 RON2 block	SARS PLpro yeast	Cycloheximide cs	Pf growth 48h	Pf growth 96h
CC1(C)CC(=O)c2sc(NC(=O)CN3C(=O)CCC3=O)nc2C1	74	.	.	50	.	.
CC(=O)n1cc([C@@H]2C=C(C(=O)Nc3ccccc3)O[C@H](OCc3ccc(CO)cc3)C2)c2ccccc21	.	.	.	.	?	5.9µM
Cc1nn(CC(C)C)c2sc(C(=O)NC3CC(C)(C)NC(C)(C)C3)cc12	.	.	.	.	.	.
CN1C2=C(C(=O)CC(C)(C)C2)C(c2cccs2)C2=C1CC(C)(C)CC2=O	/	.	/	/	/	/
C=CCN1C=C2C(=O)C(C)(OC(=O)CCC(=O)OC)C(=O)C(Br)=C2C=C1c1ccc(OC)cc1 (stereo not drawn)	.	.	.	.	15µM	?
Cc1cccc(C(=O)Nc2nnc(S(=O)(=O)N3CCOCC3)s2)c1	.	.	.	.	.	.
CCOCCCNC(=O)c1c[nH]c2ccc(OCC)cc2c1=O	.	.	.	.	2.33µM	.
CN(C)c1ccc(/C=C(\Cl)c2nc3ccccc3s2)cc1	79	.	.	66	.	.
C/C(=N\OC(=O)c1ccc(Cl)c(Cl)c1)c1sc(C)nc1C	.	.	.	.	/	?
COc1ccccc1CC(=O)c1ccccc1OC	/	.	/	/	/	/
COc1ccccc1NS(=O)(=O)c1cc(NC(=O)COc2ccccc2)ccc1N1CCOCC1	/	.	.	/	/	/
CCN1CCN(c2ccc(S(=O)(=O)N3CCCCC3)cc2NC(=O)/C=C/c2ccc(F)cc2)CC1	/	.	.	/	10µM	?
COC1C(O)C(O)C(O)C(O)C1O (stereo not drawn)	/	.	/	/	/	/
CN(c1ccccc1)S(=O)(=O)c1cccc(NC(=O)c2cncc(Br)c2)c1	.	.	.	.	10.4µM	8.28µM
O=C(NCc1ccccn1)C1CCN(S(=O)(=O)c2cc(Cl)ccc2Cl)CC1	.	.	.	.	.	.
O=C(/C=C/c1ccc(Cl)c(Cl)c1)NCCCn1ccnc1	50.7	.	.	25.1	.	?
CN(C)[C@H]1CCN([C@H]2CS(=O)(=O)N[C@@H]2COCc2ccccc2)C1	/	.	/	/	/	/
Cc1cccc(Cn2c(CN3CCN(Cc4ccccc4)CC3)nc3c2c(=O)[nH]c(=O)n3C)c1	.	.	.	.	6.6µM	1.9µM
COC(=O)c1ccc2ccccc2n1	/	.	/	/	/	/
O=C(OCC(=O)N1CCCCC1)c1ccccc1SCC(=O)N1CCCCC1	.	.	.	19.7	.	.
COc1ccc(C2C(C(=O)c3sc(C)nc3C)=C(O)C(=O)N2CCN(C)C)cc1OC (stereo not drawn)	.	.	.	.	.	/
CCOC(=O)CN(Cc1ccccc1)C(=O)OC(C)(C)C	.	/	.	.	.	.
O=C(COc1ccc2cc(Br)ccc2c1)N1CCCC1	.	.	.	.	.	?
O=C(NCc1ccc(Cl)cc1Cl)C(=O)N1CCCCC1	.	.	.	.	/	.
COCC(C)NC(=O)c1cccc([N+](=O)[O-])c1 (stereo not drawn)	.	.	.	.	.	.
COc1ccc(CNC(=O)c2cc3ccccc3oc2=O)cc1	.	.	.	.	.	.
CCCN(CC(=O)Nc1cc(Cl)ccc1Cl)C(=O)c1ccccc1SCC(=O)N1CCCC1	/	.	.	/	?	.
C[C@H](CO)N1C[C@H](C)[C@@H](CN(C)S(=O)(=O)c2ccccc2)OCCCC[C@H](C)Oc2ccc(NC(=O)CCC(F)(F)F)cc2C1=O	/	.	/	/	/	/
N#Cc1c(NC(=O)c2cccnc2)sc2c1CCC2	.	.	.	19	/	.
COc1ccc(C(=O)Nc2ccc(C(=O)OCC(=O)c3ccccc3)cc2)cc1	.	.	.	18.8	.	.
